# Bioassay records: PubChem, National Center for Advancing Translational Sciences (NCATS)
# TGFb SMAD3 inh: blocks TGF-b signaling; Potency, µM (top dose mostly 46.1 µM), without a hit: top-dose activity, negative = inhibition, actives largely listed as inhibitors; AID 588855; HepG2 CAGA-GFP TGF-b/SMAD3 reporter, GFP fluorescence, 18 h; TGF-beta stimulated, 500 pg/mL final; hit rate 1.2% among 410,000; also: % is scaled to controls: 0 for no effect and ±100 for the full control effect; nearly all actives have a fitted effect of over 65% in size
#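 Read-out: total well GFP (ex488/em500-530) summed from mean per-cell fluorescence. Cells: HEPG2 CAGA-GFP, 1% FBS DMEM, 18 h at 37 degrees C with 500 pg/mL final TGF-beta. Unstimulated wells served as the full-inhibition control; stimulated DMSO wells = 0%.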
# ATXN2 expr inh: inhibitors of ATXN2 expression. Potency, µM (titrated, usually from 57 µM), for the others: at the top dose activity change, negative = inhibition, hits mostly inhibitors. hit rate 0.72% among 360,000. HEK-293 ATXN2-luciferase reporter, luminescence, 24 h; also: % is scaled to controls: 0 for no effect and ±100 for the full control effect; nearly all actives have a fitted effect of over 55% in size
#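 qHTS (up to 57 uM final) was run with 24 h compound exposure of reporter cells at 37 °C. Each well was multiplexed: SteadyGlo luminescence measured ATXN2-luciferase expression after a fluorogenic Gly-Phe-AFC viability readout (25 uM final).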
# HepG2 tox-1: kills HepG2 cells in TGF-b inhibitor counter-screen; hit rate 0.76% among 410,000; HepG2 CAGA-GFP viability, ATP luminescence, 18 h; AID 588856; Potency, µM (top dose mostly 46.1 µM), for inactives: top-dose activity change, negative = cytotoxicity, usual class: cytotoxic
#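 CellTiter-Glo luminescence gave cytotoxicity after 18 hours at 37 degrees C. The cells were HepG2 CAGA-GFP in 1% FBS DMEM, stimulated with 500 pg/mL TGF-beta after compound addition. %Activity was normalised to no-cell wells (complete cell-killing) and DMSO (no toxicity), and curves were fitted and classified.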
# Anesthetic bind: candidate novel general anesthetic via apoferritin binding; P02791; apoferritin/1-aminoanthracene competitive binding, fluorescence; Potency, µM (series often up to 77.5 µM), for the others: at the top dose activity change, negative = displacement, actives largely listed as inhibitors; hit rate 0.074% among 350,000; also: % is scaled to controls: 0 for no effect and ±100 for the full control effect; nearly all actives have a fitted effect of over 20% in size
# Target sequence (P02791 2-175 limits assumed): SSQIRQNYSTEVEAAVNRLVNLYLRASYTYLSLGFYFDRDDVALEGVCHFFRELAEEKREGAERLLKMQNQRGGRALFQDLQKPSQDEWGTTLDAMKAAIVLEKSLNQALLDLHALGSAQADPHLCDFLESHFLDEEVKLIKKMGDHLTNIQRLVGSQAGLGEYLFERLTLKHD
#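 10 uM apoferritin + 50% sat. 1-AMA, PBS; cpd 10 min RT; Ex380/Em535 endpoint; normalized to free probe vs complex; 4-param Hill fit; propofol titration as pos. ctrl.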
# ATXN viability: cell viability loss in ATXN counter-screen. S2 cells (HEK-293 line with an ATXN2-luciferase reporter) viability, CellTiter-Fluor protease fluorescence, 24 h. hit rate 0.49% among 400,000. Potency, µM (titrated, usually from 56.7 µM), most hits filed as cytotoxic; also: nearly all actives have a fitted effect of over 40% in size
# TGFb CAGA inh: TGF-b pathway inhibition, cherry-pick retest. shares compounds with TGFb SMAD3 inh. HepG2 CAGA-GFP TGF-b reporter, GFP fluorescence, 18 h; cells stimulated with TGF-beta, 500 pg/mL. Potency, µM (series often up to 46.1 µM), inactives show at the highest dose activity, negative = inhibition, usual class: inhibitors. hit rate 63% among 1,600; also: % is scaled to controls: 0 for no effect and ±100 for the full control effect; nearly all actives have a fitted effect of over 65% in size
# HepG2 tox-2: toxic to HepG2 cells in TGF-b counterscreen; shares compounds with TGFb SMAD3 inh; HepG2 CAGA-GFP viability, ATP luminescence, 18 h; cells stimulated with TGF-beta, 500 pg/mL; Potency, µM (highest dose often 46.1 µM), for inactives: at the highest dose activity, negative = cytotoxicity, most hits filed as inhibitors; hit rate 27% among 1,600; also: % is scaled to controls: 0 for no effect and ±100 for the full control effect; nearly all actives have a fitted effect of over 70% in size
# TGFb CCL64 inh: TGF-b inhibition, CCL64 orthogonal assay. shares compounds with TGFb SMAD3 inh. CCL64 CAGA-GFP reporter, TGF-b stimulated, GFP fluorescence, 18 h. Potency, µM (doses to about 46.1 µM), for the others: at the highest dose activity, negative = inhibition, most hits filed as inhibitors. hit rate 41% among 1,600. AID 720536; also: nearly all actives have a fitted effect of over 65% in size
# TGFb COP inh: blocks TGF-b signaling in HepG2 COP reporter; shares compounds with TGFb SMAD3 inh; HepG2 COP-GFP TGF-b reporter, GFP fluorescence, 18 h; cells stimulated by added recombinant TGF-beta; Potency, µM (highest dose often 46.1 µM), for the others: at the top dose activity, negative = inhibition, usual class: inhibitors; hit rate 3% among 1,600; AID 720537; also: nearly all actives have a fitted effect of over 70% in size
# Starred values were filed as active, the others as inactive; i = inactive; ? = inconclusive; · = no result given; [ ] = dose if it differs, or a comment. Compounds with a hit are over-represented: about 2.4% of the library has one in this group of screens. Calls follow the shape of the dose curve; as a rule, active = well fitted curve in the direction sought with a large enough effect; inconclusive = small, poorly fitted or top-dose-only effect, or another doubt; inactive = no such curve, though single readings can be large; an effect the other way counts as inactive or inconclusive. Potency is read from the fitted curve at half-maximal effect.
SMILES,TGFb SMAD3 inh,ATXN2 expr inh,HepG2 tox-1,Anesthetic bind,ATXN viability,TGFb CAGA inh,HepG2 tox-2,TGFb CCL64 inh,TGFb COP inh
O=c1[nH]c2ccccc2n1C1CCN(C(c2cccs2)c2nnnn2-c2ccc3c(c2)OCCO3)CC1 (stereo unspecified),11µM*,?,-6%,·,?,-83%,-24%,?,54%
CN(C)CCc1c[nH]c2ccccc12,·,27%[222 µM],·,·,i,·,·,·,·
CCCCN(CC)c1c([N+](=O)[O-])cc(C(F)(F)F)cc1[N+](=O)[O-],·,·,·,-9%,·,·,·,·,·
O=C1NCN(c2ccccc2)C12CCN(C(c1cccs1)c1nnnn1-c1ccc3c(c1)OCCO3)CC2 (stereo unspecified),13µM*,-23%,21%,·,?,?,-27%,10µM*,53%
Cc1cccc(C)c1-n1nnnc1C(c1cc2ccccc2o1)N1CCC(n2c(=O)[nH]c3ccccc32)CC1 (stereo unspecified),7.1µM*,5.6µM*,-8%,·,?,5.8µM*,?,5.8µM*,21%
O=c1[nH]c2ccccc2n1C1CCN(C(c2cccc3ccccc23)c2nnnn2Cc2ccccc2)CC1 (stereo unspecified),16µM*,?,-23%,·,?,6.5µM*,-7%,?,2%
CC(C)(C)[C@]1(O)C[C@@H]2OC(=O)C[C@@]23C(=O)O[C@@H]2OC(=O)[C@H](O)C213 (stereo partly specified),·,3%,·,·,·,·,·,·,·
O=c1[nH]c2ccccc2n1C1CCN(C(c2ccccc2OC(F)(F)F)c2nnnn2-c2ccc3c(c2)OCCO3)CC1 (stereo unspecified),8.9µM*,13µM*,-56%,·,·,?,?,8.2µM*,38%
CNC(=O)Oc1ccc2c(c1)[C@@]1(C)CCN(C)C1N2C (stereo partly specified),·,·,·,3%,·,·,·,·,·
COc1ccc(-n2nnnc2C(c2ccccc2)N2CCC(n3c(=O)[nH]c4ccccc43)CC2)cc1 (stereo unspecified),8.9µM*,?,-2%,·,?,?,?,?,58%
CN1CCC(N(C)c2nc(-c3ccc([N+](=O)[O-])cc3)nc3ccccc23)CC1,?,-16%,-123%,-24%,i,·,·,·,·
FC(F)(F)c1ccc2c(c1)N(CCCN1CCN(CCCl)CC1)c1ccccc1S2,?,?,-76%,-19%,?,·,·,·,·
CCCCn1cc[n+](C)c1,·,·,·,0%,·,·,·,·,·
COc1ccc(OCCn2c(NC(=O)c3ccc(OC)cc3)nc3ccccc32)cc1,-10%,5%,-8%,51%,i,·,·,·,·
COc1ccc(C(c2nnnn2-c2c(C)cccc2C)N2CCC(n3c(=O)[nH]c4ccccc43)CC2)cc1 (stereo unspecified),?,?,-46%,·,?,·,·,·,·
